The values that follow are results of earlier work, collected in PubChem BioAssay AID977611.

Among all 3,900 compounds or so, about 3,900 (100%) were called active. Cut-off not given; nearly all actives show Kd up to about 4200 µM. The set was probably picked from earlier hits. The list shows a part of the results. Numbered stars: 1 amine (or outer) side, 2 acyl side, 3 side chain; on linkers, the order of the positions; unused ones are H or OH. Square brackets hold non-standard residues; d marks the D form. Peptide text beside a SMILES is read from it. X2 = C[C@@H](O)C(C)(C)n1cc([C@@H](O)[C@H](N[*:1])C(=O)[*:2])c2ccccc21; Ala(3R-Me,3-isobutenyl) = CC(C)=C[C@@H](C)[C@H](N)C(=O)O; NMeLeu(5-OH,4R) = CN[C@@H](C[C@@H](C)CO)C(=O)O; Phe(βR-OMe) = CO[C@H](c1ccccc1)[C@H](N)C(=O)O; NMeL = CN[C@@H](CC(C)C)C(=O)O

A word on the Kd: it is a measure of binding affinity in units of concentration.

This series can be described thus: PubChem AID 977611. Particulars: PDB protein-ligand complexes, literature Kd.

In the case of `O=C1N[C@@H](c2ccc(O)cc2)c2c(-c3ccccc3)n[nH]c21`, the Kd (protein: Capsid protein p24, PDB entry 4u0f) was 1.2 µM (active).

For `CC(C)C[C@H](NC(=O)CNC(=O)[C@@H](N)CCC(N)=O)C(=O)N[C@@H](CC(C)C)C(=O)N[C@@H](CC(=O)O)C(=O)N[C@@H](C)C(=O)N[C@@H](CC(C)C)C(=O)N[C@@H](CC(=O)O)C(=O)N[C@@H](CC(C)C)C(=O)N[C@@H](C)C(=O)N[C@@H](CO)C(=O)O`, under “protein: 14-3-3 protein zeta/delta, PDB entry 4n7g”, the Kd is 2.2 µM (active).

As for `CC(C)C[C@H](NC(=O)[C@H](CO)NC(=O)[C@H](CC(=O)O)NC(=O)[C@H](CC(C)C)NC(=O)[C@H](CC(C)C)NC(=O)[C@H](CC(=O)O)NC(=O)[C@H](CC(=O)O)NC(=O)[C@@H](NC(=O)[C@H](CCC(N)=O)NC(=O)[C@H](CC(=O)O)NC(=O)[C@H](CCC(N)=O)NC(=O)[C@H](CO)NC(=O)[C@H](C)NC(=O)[C@@H](NC(=O)[C@@H](NC(=O)CNC(=O)[C@H](C)N)C(C)C)C(C)C)C(C)C)C(=O)NCC(=O)N[C@@H](Cc1ccccc1)C(=O)O`, under “protein: Chemotaxis protein cheY, PDB entry 2pl9”, the equilibrium dissociation constant (Kd) is 67.4 µM (active).

As for `O=C(O)Cc1ccc(N2C(=O)C(O)=C(C(=O)c3ccc(Cl)s3)[C@@H]2c2cc(Br)cs2)cc1`, the Kd (protein: Polymerase cofactor Ebola virus VP35, PDB entry 4ibf) is 36.8 µM (active).

Consider `Cc1cc(C)c([C@H]2C(C(=O)c3cccs3)=C(O)C(=O)N2c2ccc(CC(=O)O)cc2)cc1C`, for which, for the setting “protein: Polymerase cofactor Ebola virus VP35, PDB entry 4ibb”, the Kd was 271 µM (active).

Turning to `CN[C@@H](C)Cc1ccccc1`, the Kd (protein: Anti-METH scFv, PDB entry 4gqp) was 0.00025 µM (active).

`CO[C@H](c1ccccc1)[C@@H]1NC(=O)[C@H](C)NC(=O)[C@H](C[C@@H](C)CO)N(C)C(=O)[C@H]([C@H](O)c2cn(C(C)(C)[C@@H](C)O)c3ccccc23)NC(=O)[C@H]([C@H](C)C=C(C)C)NC(=O)[C@H](CC(C)C)N(C)C(=O)[C@H](C(C)C)NC1=O` (cyclo(A[Phe(βR-OMe)]V[NMeL][Ala(3R-Me,3-isobutenyl)][X2][NMeLeu(5-OH,4R)])): the Kd reads like this: (protein: Probable ATP-dependent Clp protease ATP-binding subunit(F2Y mutant), PDB entry 3wdd) 0.78 µM (active); (protein: Probable ATP-dependent Clp protease ATP-binding subunit, PDB entry 3wdc) 0.012 µM (active); (protein: Probable ATP-dependent Clp protease ATP-binding subunit, PDB entry 3wde) 0.124 µM (active).

For the compound `CNC(=O)Nc1cc(Br)cc(NC(=O)NS(=O)(=O)c2cc(C)c(CCOC)s2)n1`, the Kd (protein: Fructose-1,6-bisphosphatase 1, PDB entry 4mjo) was 0.6 µM (active).

Regarding `CNC(=O)C[C@H](C)O[P+](O)(O)OC`, the Kd (protein: Lysozyme C, PDB entry 4tun) is 3.87 µM (active).

In the case of `CC(=O)N[C@H]1[C@H]([C@H](O)[C@H](O)CO)O[C@@](OC[C@H]2O[C@@H](O)[C@H](O)[C@@H](O)[C@H]2O)(C(=O)O)C[C@@H]1O`, the Kd (protein: H5 (VN1194) Influenza Virus Haemagglutinin, PDB entry 4bgx) was 17000 µM (active); the Kd (protein: Hemagglutinin HA1, PDB entry 4kon) is 0.33 µM (active); the Kd (protein: Hemagglutinin(mutant form), PDB entry 4k67) was 372 µM (active); the Kd (protein: Hemagglutinin, PDB entry 4k64) is 1000 µM (active); the Kd (protein: Telomeric repeat-binding factor 2, PDB entry 4lkk) is 1.2 µM (active); the Kd (protein: neuraminidase, PDB entry 4gzx) was 645 µM (active).

Consider `CC(=O)N[C@H]1[C@H]([C@H](O)[C@H](O)CO)O[C@@H](C(=O)O)C[C@@H]1O`, for which the Kd by setting is: (protein: hemagglutinin with F95Y mutation of influenza virus B/Lee/40(F95Y mutant), PDB entry 4nrk) 0.024 µM (active); (protein: hemagglutinin with F95Y mutation of influenza virus B/Lee/40, PDB entry 4nrl) 0.0024 µM (active).

For the compound `CO[C@]1(C(=O)O)C[C@H](O)[C@@H](NC(=O)CO)[C@H]([C@H](O)[C@H](O)CO)O1`, the Kd (protein: Outer capsid protein VP4, PDB entry 3tay) is 420 µM (active).

As for `CC(=O)N[C@H]1[C@H]([C@H](O)[C@H](O)CO)O[C@@](O[C@H]2[C@@H](O)[C@@H](CO)O[C@@H](O[C@H]3[C@H](O)[C@@H](O)[C@@H](O)O[C@@H]3CO)[C@@H]2O)(C(=O)O)C[C@@H]1O`, the Kd (protein: Carbohydrate binding domain from Streptococcus pneumoniae NanA sialidase, PDB entry 4c1w) was 0.00039 µM (active).

Take `CC(=O)N[C@H]1[C@H]([C@H](O)[C@H](O)CO)O[C@@](O)(C(=O)O)C[C@@H]1O`: the dissociation constant Kd (protein: hemagglutinin, PDB entry 4lkh) was 1000 µM (active).

With `CC(=O)N[C@H]1[C@H]([C@H](O)[C@H](O)CO)O[C@@](O[C@@H]2[C@@H](O)[C@H](O)O[C@H](CO)[C@@H]2O)(C(=O)O)C[C@@H]1O`, the Kd (protein: Hemagglutinin(mutant form), PDB entry 4k66) was 554 µM (active).

As for `CC(=O)N[C@@H]1[C@@H](O[C@@H]2O[C@@H](C)[C@@H](O)[C@@H](O)[C@@H]2O)[C@H](O[C@@H]2O[C@H](CO)[C@H](O)[C@H](O[C@]3(C(=O)O)C[C@H](O)[C@@H](NC(C)=O)[C@H]([C@H](O)[C@H](O)CO)O3)[C@H]2O)[C@@H](CO)O[C@@H]1O`, under “PDB entry 4dxg”, the Kd is 0.087 µM (active).

Consider `CC(=O)N[C@@H]1[C@@H](O)[C@H](O[C@@H]2O[C@H](CO)[C@H](O)[C@H](O[C@]3(C(=O)O)C[C@H](O)[C@@H](NC(C)=O)[C@H]([C@H](O)[C@H](O)CO)O3)[C@H]2O)[C@@H](CO)O[C@H]1O`, for which the Kd by setting is: (protein: Hemagglutinin, PDB entry 4k63) 60 µM (active); (protein: Neuraminidase, PDB entry 4gzw) 30 µM (active); (protein: hemagglutinin, PDB entry 4lkg) 0.16 µM (active); (protein: hemagglutinin, PDB entry 4lkj) 0.2 µM (active).

Turning to `CC(=O)N[C@H]1[C@H]([C@H](O)[C@H](O)CO)O[C@@](O[C@H]2[C@@H](O)[C@@H](CO)O[C@@H](O[C@H]3[C@H](O)[C@@H](O)[C@H](O)O[C@@H]3CO)[C@@H]2O)(C(=O)O)C[C@@H]1O`, the Kd (protein: Human galectin-3 CRD K176L mutant, PDB entry 4lbl) is 11 µM (active) and the Kd (protein: wildtype Human galectin-3 CRD, PDB entry 4lbo) was 1.7 µM (active).

As to `CC(=O)N[C@H]1[C@H](O[C@@H]2[C@@H](O)[C@H](O)O[C@H](CO)[C@@H]2O)O[C@H](CO)[C@@H](O[C@@H]2O[C@H](CO)[C@H](O)[C@H](O[C@]3(C(=O)O)C[C@H](O)[C@@H](NC(C)=O)[C@H]([C@H](O)[C@H](O)CO)O3)[C@H]2O)[C@@H]1O`, the equilibrium dissociation constant (Kd) (protein: Hemagglutinin HA1, PDB entry 4kom) is 0.1 µM (active).

Turning to `O=C(NC[C@@H](COC(=O)c1cc(O)c(O)c(O)c1)OC(=O)c1cc(O)c(O)c(O)c1)Oc1cccc(C(F)(F)F)c1`, the Kd (protein: Plasminogen activator inhibitor 1, PDB entry 4g8o) is 0.022 µM (active) and the Kd (protein: Plasminogen activator inhibitor-1, PDB entry 4g8r) was 0.022 µM (active).

In the case of `C[C@H]1N[C@@H]2[C@@H](O)[C@H](O)[C@@H](CO)O[C@@H]2S1`, the Kd is 1.02 µM (active) (protein: BETA-N-ACETYLHEXOSAMINIDASE, PDB entry 4az5) and 1.38 µM (active) (protein: BETA-N-ACETYLHEXOSAMINIDASE, PDB entry 4azc).

For `CN1Cc2c(ccc3c2OCO3)-c2ccc3cc4c(cc3c21)OCO4`, the Kd is, setting by setting: (protein: Chitinase A(W275G mutant), PDB entry 3as0) 28 µM (active); (protein: Chitinase A, PDB entry 3arv) 2.3 µM (active).

As for `N[C@@H](CCC(=O)N[C@@H](CSCCN(CCCl)c1ccc(CCCC(=O)O)cc1)C(=O)NCC(=O)O)C(=O)O`, the dissociation constant (Kd) (protein: Glutathione S-transferase A1, PDB entry 4hj2) is 2950 µM (active).
